The record followed here is PubChem BioAssay (NCATS).

Records with an inconclusive call do not appear. Calls of active or inactive are those of the source. Unless noted, calls come from the whole dose curve; as a rule, active = well fitted curve in the direction sought with a large enough effect; inconclusive = small, poorly fitted or top-dose-only effect, or another doubt; inactive = no such curve, though single readings can be large; an effect the other way counts as inactive or inconclusive.

For assay [1], the target named is Lysosomal acid glucosylceramidase (Homo sapiens) (UniProt P04062). Briefly: Glucocerebrosidase-p2 (AID 348; in the data active = potency below about 10 µM; note: potency is the fitted concentration of half-maximal effect). To be noted: purified GBA, blue fluorogenic substrate, 40 min. The method in brief: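 Compounds titrated from 0.6 nM upwards against 0.2 nM enzyme in pH 5.9 citric acid/KH2PO4, taurocholate, tween-20; blue fluorogenic substrate 80 uM, 40 min room temperature, stopped and read Ex 365/Em 440 for AC50.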
Chain of Lysosomal acid glucosylceramidase (Homo sapiens) (P04062 whole entry, looked up): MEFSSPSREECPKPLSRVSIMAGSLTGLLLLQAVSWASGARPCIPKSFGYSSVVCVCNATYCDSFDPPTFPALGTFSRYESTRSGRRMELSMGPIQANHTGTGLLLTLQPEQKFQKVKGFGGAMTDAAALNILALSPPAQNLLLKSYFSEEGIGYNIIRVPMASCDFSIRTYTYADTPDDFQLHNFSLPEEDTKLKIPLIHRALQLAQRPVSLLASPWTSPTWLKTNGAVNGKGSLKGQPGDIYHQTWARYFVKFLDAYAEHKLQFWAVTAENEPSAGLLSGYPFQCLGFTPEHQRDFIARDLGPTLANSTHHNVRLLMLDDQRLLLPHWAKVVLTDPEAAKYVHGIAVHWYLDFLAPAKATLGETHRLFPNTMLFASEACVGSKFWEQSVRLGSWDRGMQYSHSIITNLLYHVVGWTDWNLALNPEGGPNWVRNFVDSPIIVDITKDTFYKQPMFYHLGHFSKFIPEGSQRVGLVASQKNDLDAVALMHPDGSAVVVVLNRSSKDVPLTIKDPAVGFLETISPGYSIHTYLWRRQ

The target in assay [2] is Cytochrome P450 1A2 (Homo sapiens) (UniProt P05177). Kind of assay: p450-cyp1a2 (AID 410; calls by dose curve; note: potency is the fitted concentration of half-maximal effect). The following applies: recombinant CYP1A2, luciferin-ME demethylation, luminescence; series mostly up to 57 µM. The method in brief:
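Luminescent readout of luciferin formed from Luciferin-ME by human CYP1A2; data normalized against complete inhibition by 57 uM furafylline. Enzyme 20nM, substrate 100uM at Km, 100mM KPO4 buffer, 60 min reaction at room temperature.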

Assay [3] can be described thus: NFAT Signaling Pathway (AID 444; active = well fitted curve in either direction with a large enough effect, not every such curve was filed as active;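 note: carbachol stimulus at about its EC50 of 1 µM final; % is set by controls: 0 for no effect and ±100 for the full control effect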). The following applies: Jurkat NFAT-bla M1, carbachol, beta-lactamase ratio, 5 h; at 7.69 µM (top of the series) unless noted. The method in brief:
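Jurkat cells carrying an NFAT-driven β-lactamase reporter and co-transfected muscarinic M1 receptor were treated with compound plus carbachol (1 uM final, an EC50 level) for 5 h at 37 °C. CCF4 loading followed for 1 h at RT; 460/530 nm ratio gave %activity.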

Assay [4] addresses Glucocorticoid receptor (Homo sapiens) (UniProt P04150). Kind of assay: GR-GFP Redistribution (AID 450;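 active = compounds whose dose series gives a full or clear partial fitted curve of increased nuclear translocation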; note: potency is the fitted concentration of half-maximal effect). To be noted: U2OS GR-GFP nuclear translocation, laser cytometry, 2 h.
For assay [5] the target is unchanged. Kind of assay: GR-EFC Redistribution (AID 451; calls by dose curve; note: potency is the fitted concentration of half-maximal effect). To be noted: CHO-K1 GR-EFC translocation, beta-gal luminescence, 2 h. The method in brief: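 CHO-K1 cells stably expressing nuclear-localized β-gal enzyme acceptor and GR fused C-terminally to the enzyme donor fragment; ligand-driven nuclear translocation restores β-gal by complementation. Compounds titrated up to 46 uM final, 2 h at 37 °C; luminescence read.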

Assay [6] concerns the target Mitogen-activated protein kinase 10 (Mus musculus) (UniProt Q61831). Briefly: JNK3 AlphaScreen Assay (AID 530; active = well fitted curve in either direction with a large enough effect, not every such curve was filed as active;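 note: kinase came from lysate of stimulated human HepG2 cells; signal reports phosphorylation of biotinylated GST-cJun 1-79 at Ser73 with 10 µM ATP; % is set by controls: 0 for no effect and ±100 for the full control effect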). The following applies: JNK3 lysate, c-Jun phosphorylation; series mostly up to 57.1 µM. The method, boiled down: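 Inhibitors reduce antibody binding to phosphorylated biotin-cJun, lowering AlphaScreen luminescence. Lysates from HepG2 cells pre-activated by IL-1beta plus TNF-alpha supplied JNK3; compounds were titrated.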
(In general: In Alpha technology, singlet oxygen from a donor bead excites a nearby acceptor bead.)

In assay [7] the target is 3',5'-cyclic-AMP phosphodiesterase 4B (Homo sapiens) (UniProt Q07343). Kind of assay: qHTS Assay for Inhibitors of PDE-IV (AID 607; active = well fitted activation curve with a large enough effect in the main read-out, with a control signal flat, not every such curve was filed as active; note: % of control where 0% means no effect). The following applies: HEK293 ACTOne CNG channel cells, membrane potential fluorescence; series mostly up to 22.9 µM. The method in brief:
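Cell-based read-out of cAMP via a modified cyclic nucleotide-gated channel and membrane potential dye (535/590 nm) in HEK293 cells expressing PDE4 endogenously. Compounds tested up to 22.9 uM final; 100 uM RO 20-1724 reference.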
(Quantitative high-throughput screening tests each substance at several concentrations.)

Assay [8] can be described thus: qHTS Assay for Lipid Storage Modulators (AID 1519; calls by dose curve). To be noted: Drosophila S3 cells, BODIPY lipid droplet/cell ratio, laser cytometry, cells loaded with oleic acid; for activity change, negative = inhibition: at 57.5 µM (top of the series). The method in brief: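 Cells seeded at 5,000 per well were treated with compounds over a concentration series and loaded with oleic acid (400 uM, as added). Lipid droplet fluorescence (488 nm excitation, 500-530 nm channel) was read by laser-scanning cytometry and normalized to 20 uM Triacsin C.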

Assay [9] deals with Dual specificity protein kinase CLK4 (Homo sapiens) (UniProt Q9HAZ1). Briefly: qHTS Assay for Inhibitors of CDC-like Kinase 4 (Kinase-Glo Assay) (AID 1770). Note: nearly all actives have a fitted effect of over 65% in size. Note: potency is the fitted concentration of half-maximal effect. To be noted: recombinant Clk4, Kinase-Glo ATP depletion luminescence; series mostly up to 66.7 µM. The method, boiled down: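 Clk4 25 nM, RS peptide 100 uM, ATP 1 uM, pH 7.5 Tris, 10 mM MgCl2, 2.5 mM DTT; 4.5 h RT; ATP depletion read by Kinase-Glo luminescence.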
Chain of Dual specificity protein kinase CLK4 (Homo sapiens) (Q9HAZ1 whole entry, looked up): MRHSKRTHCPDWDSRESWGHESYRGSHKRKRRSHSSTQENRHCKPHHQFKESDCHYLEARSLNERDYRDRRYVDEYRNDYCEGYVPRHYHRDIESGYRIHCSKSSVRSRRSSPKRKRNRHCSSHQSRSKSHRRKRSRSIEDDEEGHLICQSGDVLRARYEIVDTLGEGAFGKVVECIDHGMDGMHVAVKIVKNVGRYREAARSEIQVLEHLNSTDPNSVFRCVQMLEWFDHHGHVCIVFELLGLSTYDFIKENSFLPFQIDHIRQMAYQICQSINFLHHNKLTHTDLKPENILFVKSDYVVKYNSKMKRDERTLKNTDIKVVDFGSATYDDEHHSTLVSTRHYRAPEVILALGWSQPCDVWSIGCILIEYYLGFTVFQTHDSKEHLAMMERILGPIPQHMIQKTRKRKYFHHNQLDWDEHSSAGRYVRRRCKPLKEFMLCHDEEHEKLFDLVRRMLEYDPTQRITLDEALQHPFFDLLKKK

The target is the same in assay [10]. Briefly: qHTS Assay for Inhibitors of CDC-like Kinase 4 (ADP-Glo Assay) (AID 1771). Note: nearly all actives have a fitted effect of over 70% in size. Note: potency is the fitted concentration of half-maximal effect. The following applies: recombinant CLK4, ADP-Glo luminescence; series mostly up to 80 µM. The method, boiled down: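 Luminescence from ADP-Glo reports ADP produced by 25 nM Clk4 acting on 100 uM RS repeat peptide with 1 uM ATP over 1 hr at room temperature; residual ATP is depleted before ADP is converted to ATP for detection.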

The target is the same in assay [11]. Briefly: qHTS Assay for Inhibitors of CDC-like Kinase 4 (ADP-FP Assay) (AID 1795). Note: nearly all actives have a fitted effect of over 60% in size. Note: potency is the fitted concentration of half-maximal effect. To be noted: Transcreener ADP fluorescence polarization; series mostly up to 50 µM. The method, boiled down:
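Kinase activity was followed as ADP output, converted from fluorescence polarization with a calibration curve. Reactions ran one hour at low ATP (1 uM) with RS peptide substrate.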

Assay [12] concerns the target Ubiquitin carboxyl-terminal hydrolase 1 (Homo sapiens) (UniProt O94782). Kind of assay: Inhibitors of USP1/UAF1: Pilot qHTS (AID 504865).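 Note: rhodamine fluorescence freed from ubiquitin-rhodamine substrate followed over time; top concentration of the series differs between compounds; % is set by controls: 0 for no effect and ±100 for the full control effect; nearly all actives have a fitted effect of over 35% in size.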 The following applies: purified USP1/UAF1, Ub-rhodamine cleavage fluorescence; series mostly up to 54.9 µM. The method, boiled down: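 Enzyme-free wells gave the negative control, while test wells held 1nM USP1/UAF1 preincubated with compound for 15 min at room temperature. Ub-Rho at 150nM final started the reaction, and fluorescence at 480/540 nm was recorded kinetically.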

Assay [13] is described as follows: Primary qHTS for small molecule stabilizers of the endoplasmic reticulum resident proteome: Secreted ER Calcium Modulated Protein (SERCaMP) assay (AID 1508630). Note: % is set by controls: 0 for no effect and ±100 for the full control effect. To be noted: SH-SY5Y GLuc-SERCaMP (Gaussia luciferase released on ER calcium loss) secretion, thapsigargin, luminescence; series mostly up to 38.4 µM. The method in brief: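 GLuc-SERCaMP-expressing SH-SY5Y cells, pretreated 16 h with compound, are challenged with thapsigargin to empty ER calcium stores; after 4 h, coelenterazine is added directly to the medium and luminescence is imaged.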

The nature of assay [14]: Stat Signaling Pathway (AID 446; active = well fitted curve in either direction with a large enough effect, not every such curve was filed as active;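 note: ME-180 cervical cancer cells given 40 pM IL-6 alongside compound; SIE-controlled beta-lactamase reporter measured as 460/530 nm FRET emission ratio; % is set by controls: 0 for no effect and ±100 for the full control effect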). The following applies: ME-180 SIE beta-lactamase reporter, IL-6 stimulated, 5 h; at 7.69 µM (top of the series) unless noted. The method, boiled down:
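Reporter line: ME-180 cervical carcinoma, SIE-beta-lactamase. Treatment: compound with 40 pM IL-6, 5 hrs, 37 C, in low-serum OPTI-MEM with 10 mM HEPES pH 7.3. Detection: 460/530 nm fluorescence.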

Assay [15] can be described thus: AP1 Signaling Pathway (AID 357; active = well fitted curve in either direction with a large enough effect, not every such curve was filed as active; note: % is set by controls: 0 for no effect and ±100 for the full control effect). To be noted: ME-180 AP-1-bla reporter, EGF-induced, beta-lactamase ratio, 5 h; at 7.69 µM (top of the series) unless noted. The method in brief: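 ME-180 cells with beta-lactamase reporter under AP-1 response element, stimulated with EC50 EGF; compounds tested in titration series, 5 h at 37 °C. CCF4 substrate added 2.5 h at room temperature; 460/530 nm emission ratio gave %activity and AC50.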

In assay [16] the target is Cytochrome P450 3A4 (Homo sapiens) (UniProt P08684). Briefly: qHTS Assay for Activators of Cytochrome P450 3A4 (AID 885). Note: nearly all actives have a fitted effect of over 65% in size. The following applies: recombinant CYP3A4, Luciferin-PPXE luminescence, 60 min; series mostly up to 57.1 µM. The method, boiled down: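 Signal was normalized against complete inhibition by 57 uM ketoconazole. The reaction used 20nM CYP3A4 with 25uM Luciferin-PPXE, 10-min compound preincubation and a 60-min NADPH-supported step at RT.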
Chain of Cytochrome P450 3A4 (Homo sapiens) (P08684 whole entry, looked up): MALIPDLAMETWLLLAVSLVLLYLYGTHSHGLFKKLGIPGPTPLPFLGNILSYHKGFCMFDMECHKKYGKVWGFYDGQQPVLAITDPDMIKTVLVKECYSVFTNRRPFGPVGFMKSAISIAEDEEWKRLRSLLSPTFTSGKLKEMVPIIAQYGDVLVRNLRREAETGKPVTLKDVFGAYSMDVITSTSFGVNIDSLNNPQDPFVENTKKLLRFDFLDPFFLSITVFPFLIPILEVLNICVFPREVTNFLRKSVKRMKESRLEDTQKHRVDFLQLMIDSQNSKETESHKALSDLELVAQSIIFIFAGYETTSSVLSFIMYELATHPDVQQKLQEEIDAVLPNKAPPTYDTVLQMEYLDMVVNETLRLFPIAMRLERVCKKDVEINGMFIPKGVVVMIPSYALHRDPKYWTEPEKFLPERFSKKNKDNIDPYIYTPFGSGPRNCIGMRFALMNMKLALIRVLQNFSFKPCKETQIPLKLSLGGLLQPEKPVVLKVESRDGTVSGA

Assay [17] deals with Cytochrome P450 2C19 (Homo sapiens) (UniProt P33261). Kind of assay: qHTS Assay for Inhibitors and Substrates of Cytochrome P450 2C19 (AID 899). Note: potency is the fitted concentration of half-maximal effect; nearly all actives have a fitted effect of over 60% in size. To be noted: recombinant CYP2C19, luciferin-H EGE luminescence; series mostly up to 57.1 µM. The method in brief:
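Human CYP2C19 (5nM) with Luciferin-H EGE at 10uM (its KM) in 50mM KPO4 was preincubated with compound for 10 min at 37C. NADPH regeneration started a 60 min 37C reaction. Luciferin was read by luminescence, normalized to 57uM ketoconazole.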

The mark [18] stands for this setting: measured here: cell count channel max response.
Setting [19] is: measured here: lipid channel max response.

Chain of Cytochrome P450 1A2 (Homo sapiens) (P05177 whole entry, looked up): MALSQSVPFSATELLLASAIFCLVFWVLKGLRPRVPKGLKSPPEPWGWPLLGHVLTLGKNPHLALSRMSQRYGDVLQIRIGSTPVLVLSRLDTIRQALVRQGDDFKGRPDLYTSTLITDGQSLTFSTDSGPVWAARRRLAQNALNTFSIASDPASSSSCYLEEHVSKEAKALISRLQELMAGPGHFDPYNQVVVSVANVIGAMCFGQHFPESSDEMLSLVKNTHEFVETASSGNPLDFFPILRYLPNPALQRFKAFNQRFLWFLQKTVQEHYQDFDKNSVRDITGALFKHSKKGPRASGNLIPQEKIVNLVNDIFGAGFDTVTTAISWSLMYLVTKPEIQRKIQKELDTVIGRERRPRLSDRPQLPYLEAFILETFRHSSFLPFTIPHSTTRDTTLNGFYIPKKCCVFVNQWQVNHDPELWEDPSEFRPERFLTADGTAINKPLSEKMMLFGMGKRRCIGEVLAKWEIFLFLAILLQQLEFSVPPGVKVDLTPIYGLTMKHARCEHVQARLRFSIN
Chain of Ubiquitin carboxyl-terminal hydrolase 1 (Homo sapiens) (O94782 whole entry, looked up): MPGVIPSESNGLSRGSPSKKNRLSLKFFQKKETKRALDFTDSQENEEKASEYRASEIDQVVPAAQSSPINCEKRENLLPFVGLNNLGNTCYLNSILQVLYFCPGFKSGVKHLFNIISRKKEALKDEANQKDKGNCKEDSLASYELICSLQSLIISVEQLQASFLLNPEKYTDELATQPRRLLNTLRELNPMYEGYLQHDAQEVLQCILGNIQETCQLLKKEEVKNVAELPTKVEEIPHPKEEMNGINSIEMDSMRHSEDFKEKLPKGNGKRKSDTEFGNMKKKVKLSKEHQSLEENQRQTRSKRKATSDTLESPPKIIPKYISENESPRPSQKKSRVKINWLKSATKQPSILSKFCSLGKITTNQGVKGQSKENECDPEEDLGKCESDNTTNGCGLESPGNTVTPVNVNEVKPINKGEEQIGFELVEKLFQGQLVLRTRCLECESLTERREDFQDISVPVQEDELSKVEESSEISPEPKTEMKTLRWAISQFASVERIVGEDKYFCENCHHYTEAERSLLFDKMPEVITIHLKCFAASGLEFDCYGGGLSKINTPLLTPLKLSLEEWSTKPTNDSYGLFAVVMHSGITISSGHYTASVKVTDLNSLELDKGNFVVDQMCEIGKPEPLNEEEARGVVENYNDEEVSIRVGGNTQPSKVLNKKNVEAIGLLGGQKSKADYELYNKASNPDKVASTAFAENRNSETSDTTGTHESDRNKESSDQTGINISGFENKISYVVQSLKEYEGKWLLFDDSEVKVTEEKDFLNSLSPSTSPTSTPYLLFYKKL
Chain of 3',5'-cyclic-AMP phosphodiesterase 4B (Homo sapiens) (Q07343 whole entry, looked up): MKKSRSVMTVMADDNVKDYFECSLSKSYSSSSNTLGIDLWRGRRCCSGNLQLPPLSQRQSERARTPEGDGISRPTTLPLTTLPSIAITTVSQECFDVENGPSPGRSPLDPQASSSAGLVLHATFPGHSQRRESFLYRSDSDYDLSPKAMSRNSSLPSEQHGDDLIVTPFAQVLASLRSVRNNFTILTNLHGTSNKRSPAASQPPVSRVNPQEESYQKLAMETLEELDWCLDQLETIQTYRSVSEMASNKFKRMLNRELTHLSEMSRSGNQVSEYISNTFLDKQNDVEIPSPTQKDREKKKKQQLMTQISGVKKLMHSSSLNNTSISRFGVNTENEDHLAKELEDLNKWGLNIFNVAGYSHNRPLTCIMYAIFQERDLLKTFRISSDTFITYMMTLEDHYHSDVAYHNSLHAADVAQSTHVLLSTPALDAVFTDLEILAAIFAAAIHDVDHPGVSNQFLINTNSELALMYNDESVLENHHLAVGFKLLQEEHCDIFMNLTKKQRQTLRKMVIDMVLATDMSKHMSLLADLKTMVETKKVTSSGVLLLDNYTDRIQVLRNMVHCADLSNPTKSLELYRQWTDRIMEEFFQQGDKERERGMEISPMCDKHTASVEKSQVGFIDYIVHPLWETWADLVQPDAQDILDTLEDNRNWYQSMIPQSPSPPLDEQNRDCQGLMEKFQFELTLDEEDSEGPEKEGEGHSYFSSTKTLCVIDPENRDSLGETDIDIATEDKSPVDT
Chain of Glucocorticoid receptor (Homo sapiens) (P04150 whole entry, looked up, the tested form may be a part): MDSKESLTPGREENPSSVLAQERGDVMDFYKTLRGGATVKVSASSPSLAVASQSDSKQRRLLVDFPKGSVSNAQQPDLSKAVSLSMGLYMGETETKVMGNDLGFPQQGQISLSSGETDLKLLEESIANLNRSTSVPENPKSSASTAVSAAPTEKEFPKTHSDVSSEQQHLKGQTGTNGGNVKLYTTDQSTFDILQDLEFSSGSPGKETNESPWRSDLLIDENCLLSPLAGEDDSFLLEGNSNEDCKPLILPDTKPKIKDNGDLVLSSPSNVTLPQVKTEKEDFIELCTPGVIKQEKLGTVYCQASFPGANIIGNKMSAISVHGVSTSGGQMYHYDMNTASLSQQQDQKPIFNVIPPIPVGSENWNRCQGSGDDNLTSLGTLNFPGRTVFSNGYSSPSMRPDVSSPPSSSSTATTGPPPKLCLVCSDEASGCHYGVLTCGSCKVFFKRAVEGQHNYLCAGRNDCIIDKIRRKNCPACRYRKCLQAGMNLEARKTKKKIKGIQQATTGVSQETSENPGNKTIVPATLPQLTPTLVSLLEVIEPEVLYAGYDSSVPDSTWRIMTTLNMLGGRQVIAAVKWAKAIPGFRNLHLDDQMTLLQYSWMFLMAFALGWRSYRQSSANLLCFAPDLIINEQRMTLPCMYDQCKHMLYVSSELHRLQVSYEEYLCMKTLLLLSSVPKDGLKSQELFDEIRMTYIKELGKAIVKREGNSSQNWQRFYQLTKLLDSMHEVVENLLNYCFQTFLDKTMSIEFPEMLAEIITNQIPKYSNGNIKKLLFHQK
Chain of Cytochrome P450 2C19 (Homo sapiens) (P33261 whole entry, looked up): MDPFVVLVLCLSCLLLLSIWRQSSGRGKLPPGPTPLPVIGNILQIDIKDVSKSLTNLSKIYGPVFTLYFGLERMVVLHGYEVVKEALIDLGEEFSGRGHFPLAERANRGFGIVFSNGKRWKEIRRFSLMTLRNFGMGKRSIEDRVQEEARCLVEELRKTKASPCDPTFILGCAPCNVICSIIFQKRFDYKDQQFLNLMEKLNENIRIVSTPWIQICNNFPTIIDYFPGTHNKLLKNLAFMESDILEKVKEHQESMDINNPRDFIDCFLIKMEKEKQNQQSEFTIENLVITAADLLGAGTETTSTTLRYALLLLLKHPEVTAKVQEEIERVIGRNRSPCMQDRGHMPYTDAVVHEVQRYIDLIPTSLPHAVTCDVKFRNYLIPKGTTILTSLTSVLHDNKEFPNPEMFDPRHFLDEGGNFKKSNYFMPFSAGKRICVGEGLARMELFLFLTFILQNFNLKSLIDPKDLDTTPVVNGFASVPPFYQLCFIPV

Take `O=c1c(-c2cccs2)nc2cnc(N3CCOCC3)nc2n1Cc1cccs1`: the Potency is > 11.4 µM (inactive) in assay [1], 15.8 µM (active) in assay [2], > 9.22 µM (inactive) in assay [4] and > 46 µM (inactive) in assay [5]. Moreover, the activity change, negative = inhibition was -8.44% (inactive) in assay [3] and -15.7% (inactive) in [8]. Moreover, in assay [6], the compound was classed as inactive. In addition, the Potency entry in [7], in assay [9], in [10], in assay [11], in assay [12] and in [13] was “inactive” throughout. Moreover, the max response in [8] (setting [18]) came to 22.5%; in assay [8] (setting [19]), 0.532%.
Regarding `CN(C)c1ncc2nc(-c3cc(F)cc(F)c3)c(=O)n(C[C@H]3CCCO3)c2n1`, the Potency in assay [1] is > 11.4 µM (inactive); in assay [2], 0.0794 µM (active); in assay [4], > 9.22 µM (inactive); in assay [5] it was > 46 µM (inactive). In addition, the activity change, negative = inhibition in assay [3] is 9.35% (inactive); in assay [8], 7.12% (inactive). The activity, negative = inhibition in assay [14] is 29.3% (inactive). Also, the result in assay [6] was inactive. Moreover, the Potency result in assay [7], in [9], in assay [10], in assay [11], in [12] and in [13] was “inactive” each time. Besides, the max response in assay [8] (setting [18]) stood at 15.3%; in [8] (setting [19]) it was 23.7%.
As to `COCCn1c(=O)c(-c2cn(C)c3ccccc23)nc2cnc(Oc3cccc(Cl)c3)nc21`, the Potency was > 11.4 µM (inactive) in [1], > 9.22 µM (inactive) in [4] and > 46 µM (inactive) in assay [5]. In addition, the figures for the activity change, negative = inhibition in assay [15], in assay [3] and in assay [8] were -7.97% (inactive), 5.68% (inactive) and -4.01% (inactive), respectively. Further, in assay [14], the activity, negative = inhibition is 3.06% (inactive). Further, the Potency entry in assay [7], in assay [9], in [10], in assay [11], in [12] and in assay [13] was “inactive” in each case. The max response in [8] (setting [18]) is 23.7%; in assay [8] (setting [19]), 16.7%.
For the compound `CN(C)c1ncnc2ccc(-c3ccoc3)cc12`, the Potency in [1] is > 11.4 µM (inactive); in assay [2], 0.794 µM (active); in assay [4] it was > 46 µM (inactive); in assay [5] it was > 46 µM (inactive); in assay [9] it was 0.501 µM (active); in [10], 0.562 µM (active). For the same compound, in [11], the Potency was 0.178 µM (active). Besides, the activity change, negative = inhibition in assay [3] was 1.35% (inactive); in assay [8] it was 1.41% (inactive). Moreover, the activity, negative = inhibition in assay [14] was -10.6% (inactive). Besides, the outcome in assay [6] was inactive. In addition, the Potency result in assay [16], in assay [12] and in assay [13] was “inactive” throughout. In addition, the max response was 30.5% in [8] (setting [18]) and 29.1% in [8] (setting [19]).
As for `Cc1nc2cncnc2n(C2CC2)c1=O`, the Potency in [1] is > 11.4 µM (inactive); in [2] it was 15.8 µM (active); in assay [4] it was > 9.22 µM (inactive); in assay [5], > 46 µM (inactive); in assay [17], 3.98 µM (active). Moreover, the activity change, negative = inhibition in assay [3] is 2.34% (inactive); in assay [8] it was 9.2% (inactive). The activity, negative = inhibition in [14] was -12.1% (inactive). The outcome in assay [6] was inactive. For the same compound, the Potency entry in assay [7], in assay [16], in assay [9], in assay [10], in [11] and in assay [12] was “inactive” throughout. In assay [13], the Potency result was “inactive”. The max response in assay [8] (setting [18]) was found to be 24%; in assay [8] (setting [19]), 34.8%.
